About 15 (0.9%) of roughly 1,700 compounds were called active.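 The calls were made as follows: active = fluorescence response below the plate's average for near-maximal glutamate wells, less 3 SD of those wells; inactive = the rest.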 The list is a sample of the results.

Among the data in PubChem BioAssay AID678 (Vanderbilt High Throughput Screening Facility, 2007) are fluorescence response (max-min) values, retold here.

This experiment deals with Metabotropic glutamate receptor 4 (Homo sapiens) (UniProt Q14833). Nature of the experiment: human mGluR4 response to M1 antagonist hits, M1 allosteric modulator project, cell-based, antagonist mode, secondary assay 1 (AID 678).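 Also: raw unnormalized fluorescence span taken in the window right after glutamate addition.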 The note with it: CHO-mGluR4 calcium flux, Fluo-4 fluorescence, glutamate EC80; at 10 µM; stronger effect = lower value.
For the compound `CN(C)[C@@H]1C(=O)C(C(N)=O)=C(O)[C@@]2(O)C(=O)C3=C(O)c4c(O)ccc(Cl)c4[C@@H](O)[C@H]3C[C@@H]12`, the fluorescence response (max-min) was 238 (inactive). In the case of `Cc1cccc(N2CCN(Cc3c(C)n(C)n(-c4ccccc4)c3=O)CC2)c1C` it was 223 (inactive). In the case of `CCC1(C)Cc2c(sc3nc4n(c(=O)c23)CCCS4)CO1` (stereo not given) it was 249 (inactive).

With `O=C(NC1=NCCS1)c1ccc(Cl)s1`, the fluorescence response (max-min) is 158 (inactive). In the case of `Cc1nc2ccccc2c2oc(C(=O)NCCCN3CCC(C)CC3)cc12` it was 185 (inactive). For `O=S(=O)(CCc1nc2ccccc2o1)c1ccc(Cl)cc1` the value was 249 (inactive). On to `CCOC(=O)C1=C(CC)Nc2ccccc2N=C1NC(=O)c1cccc(S(=O)(=O)N2CCCC2)c1`, for which the fluorescence response (max-min) was 148 (inactive). For `COc1ccc(CCn2c(=N)c(C(=O)NCc3ccco3)cc3c(=O)n4cccc(C)c4nc32)cc1` the value was 207 (inactive). For `CCC(C(=O)OCCN(CC)CC)c1ccccc1` (stereo not given) the value was 235 (inactive).

Turning to `O=C(c1ccco1)N1CCN=C1SCc1cccc(Cl)c1`, the fluorescence response (max-min) was 236 (inactive).

As for `O=C1NC(Nc2nc3ccccc3s2)(C(F)(F)F)C(=O)N1C1CCCCC1` (stereo not given), the fluorescence response (max-min) is 308 (inactive). For `Cn1c(CCN2CCCCCC2)nc2cc(NC(=O)Nc3ccccc3)ccc21` the value was 225 (inactive); for `CCOC(=O)c1c(-c2ccc(C)cc2C)csc1NC(=O)CSc1nnnn1C`, 167 (inactive); for `CC(C)(C)n1nnnc1C(c1cccs1)N(Cc1cccnc1)CC1CCCO1` (stereo not given), 241 (inactive). In the case of `CCn1c(=N)n(CC(=O)c2cccc(OC)c2)c2ccccc21` it was 268 (inactive); in that of `O=C(C(NS(=O)(=O)c1cccc2nsnc12)c1ccccc1)N1CCN(c2ccccn2)CC1` (stereo not given), 228 (inactive). In the case of `C=CCn1c(=S)[nH]c2nc3c(cc2c1=O)COC(C)(C)C3`, the fluorescence response (max-min) was 199 (inactive).

On to `Cc1nc2c(-c3ccc(F)cc3)c(C)nn2c(C)c1CCC(=O)N1CCN(c2ccccn2)CC1`, for which the fluorescence response (max-min) was 245 (inactive). Turning to `CN(C)CCOC(=O)C(c1ccccc1)C1(O)CCCC1` (stereo not given), the fluorescence response (max-min) was 250 (inactive). In the case of `CCCCN(C)C(=O)c1ccc2c(c1)N(CC)C(=O)c1ccccc1S2(=O)=O` it was 258 (inactive); in that of `O=C(NCCCN1CCCCCC1)C1CC(=O)N(C2CCCC2)C1` (stereo not given), 241 (inactive); in that of `CC1CCCC(C)N1CCCNC(=O)c1cc2c(=O)n(C)c3ccccc3c2n1C` (stereo not given), 236 (inactive). Take `CCOc1ccccc1C(=O)NCCCn1ccnc1`: the fluorescence response (max-min) was 200 (inactive). For `O=S(=O)(c1ccc(OCC(O)CN2CCN(c3ccccc3Cl)CC2)cc1)N1CCOCC1` (stereo not given) the value was 233 (inactive); for `COc1cccc2sc(Nc3nc(C)c(C(C)=O)s3)nc12`, 200 (inactive); for `CCC(C)(NC(=O)c1ccccn1)C(=O)NC1CCCCC1` (stereo not given), 237 (inactive). In the case of `COc1cccc(OCCOc2cccc(/C=N/n3cnnc3)c2)c1` it was 210 (inactive). For `CCOC(=O)N1CCN(C(=O)C2CCN(c3ncnc4c3sc3cccc(F)c34)CC2)CC1` the value was 221 (inactive). For the compound `Cc1ccccc1C(OCC(O)CN1CCCCC1CCO)c1ccccc1` (stereo not given), the fluorescence response (max-min) is 188 (inactive). In the case of `N#CC(C(=O)c1ccc(S(=O)(=O)N2CCCCCC2)cc1)c1nc2ccccc2[nH]1` (stereo not given) it was 182 (inactive); in that of `COc1ccc(S(=O)(=O)Nc2ccc3c(c2)OCO3)cc1Cl`, 202 (inactive); in that of `CCOC(=O)C1CCN(Cc2coc3ccc(Cl)cc3c2=O)CC1`, 219 (inactive). For `O=C(Cc1cccs1)N1CCCC(c2nc(-c3ccc(S(=O)(=O)N4CCCC4)cc3)no2)C1` (stereo not given) the value was 213 (inactive); for `CCOC(=O)c1[nH]c2ccc(OC)cc2c1NC(=O)CCN1CCN(Cc2ccccc2)CC1`, 230 (inactive); for `CCOC(=O)N1CCN(CC(=O)Nc2cc(C)nn2-c2nc3ccccc3s2)CC1`, 255 (inactive).

Take `COc1cc(Cl)c(C)cc1NC(=O)CSc1nnc(-c2ccco2)n1CC(C)C`: the fluorescence response (max-min) was 252 (inactive). In the case of `CCC(=O)c1ccc(OCC(O)CN2CCN(c3cccc(C(F)(F)F)c3)CC2)cc1` (stereo not given) it was 252 (inactive); in that of `O=C(NCC(F)(F)F)Nc1nnc(C(F)(F)F)s1`, 203 (inactive); in that of `CSc1nnc2c(n1)OC(c1ccsc1)N(C(C)=O)c1ccccc1-2` (stereo not given), 247 (inactive). Regarding `CN1CCN(CC(=O)Nc2sc3c(c2C#N)CCC(C(C)(C)C)C3)CC1` (stereo not given), the fluorescence response (max-min) is 231 (inactive). Turning to `Cc1ccc(-c2csc3nnc(SCC(=O)NCc4ccco4)n23)cc1`, the fluorescence response (max-min) is 237 (inactive). Regarding `Cc1ccsc1-c1nc(CSCC(=O)NCCN2CCCC2)c(C)o1`, the fluorescence response (max-min) was 246 (inactive). For `CC1=Nn2c(nnc2-c2ccccc2)SC1` the value was 162 (inactive).

With `CCCCCOC(=O)NCCOC(=O)Nc1ccc(C(=O)OCC)cc1`, the fluorescence response (max-min) is 170 (inactive). In the case of `CCOC(=O)N1CCN(C(=O)C2CCCN(c3ncnc4c3sc3cccc(F)c34)C2)CC1` (stereo not given) it was 165 (inactive); in that of `c1ccc(-c2cc(-c3nnc4sc(-c5ccccn5)nn34)[nH]n2)cc1`, 215 (inactive). For `CC1(C)Cc2c(sc3nc4n(c(=N)c23)CCCCC4)CO1` the value was 203 (inactive); for `CCN(CCCCOC(=O)c1ccc(OC)c(OC)c1)C(C)Cc1ccc(OC)cc1` (stereo not given), 254 (inactive); for `Cc1ccc(-c2noc(CCC(=O)Nc3ccccc3N3CCN(C)CC3)n2)cc1`, 218 (inactive). `COC(=O)c1ccc(NC(=O)CN(c2ccc(C)cc2)S(=O)(=O)c2c(C)n[nH]c2C)cc1`: the fluorescence response (max-min) was 174 (inactive).

Take `O=C(c1ccc(S(=O)(=O)N2CCOCC2)cc1)N1CCN(c2ccccc2)CC1`: the fluorescence response (max-min) is 197 (inactive). In the case of `COc1ccc(-c2noc(CN(C)S(=O)(=O)c3ccc(C)cc3)n2)cc1` it was 259 (inactive). In the case of `COc1ccc(-c2nnn(Cc3nc(N)nc(N4CCCCC4)n3)n2)cc1` it was 348 (inactive); in that of `CC1(C)CN=C(N2CCN(c3ncnc4sc5c(c34)CCCC5)CC2)S1`, 244 (inactive). In the case of `CC12CN(Cc3ccccc3)CC(C)(CN(Cc3ccccc3)C1)C2=NO` it was 253 (inactive). As to `COCCN(C(=O)CCC(=O)Nc1ccccn1)C(C(=O)NCCC(C)C)c1ccc(OC)cc1` (stereo not given), the fluorescence response (max-min) was 243 (inactive).

Take `O=C(CCN1C(=O)COc2ccccc21)NCCCN1CCN(c2ccc(F)cc2)CC1`: the fluorescence response (max-min) was 252 (inactive). On to `COCCn1c(SCC(=O)Nc2cc(Cl)ccc2OC)nc2c(c1=O)SC(C)C2` (stereo not given), for which the fluorescence response (max-min) is 256 (inactive). In the case of `COc1cc(OC)c(C(=O)NC2CC(C)(C)NC(C)(C)C2)cc1OC` it was 184 (inactive); in that of `CN1CCN(c2ccc(NC(=O)COc3ccc(Cl)cc3Cl)cc2)CC1`, 245 (inactive); in that of `O=C(C(c1ccccc1)c1ccccc1)N1CCN(CC(O)COc2ccccc2)CC1` (stereo not given), 172 (inactive). For `C=CCSc1nc2ccccc2[nH]1` the value was 255 (inactive).

With `COC(CCN(C)C)(c1ccccc1)c1ccccc1`, the fluorescence response (max-min) is 257 (inactive). For `CCN1CCN(c2c(Cl)cccc2NC(=O)c2ccc(Br)o2)CC1` the value was 203 (inactive); for `O=C(Nc1ccncc1)c1c(F)cccc1F`, 195 (inactive); for `CCn1c(=O)cc(OCC(=O)NCCCN2CCN(c3cccc(Cl)c3)CC2)c2ccccc21`, 275 (inactive).

Take `CCOC(=O)c1c(NC(=O)CSc2nnc(CN3CCOCC3)n2C)sc2c1CCCC2`: the fluorescence response (max-min) was 212 (inactive). For `COC(=O)c1ccc(C2C3=C(Nc4nnnn42)c2ccccc2OC3)cc1` (stereo not given) the value was 256 (inactive); for `CCC/C(O)=C1\C(=O)CC(C)(C)CC1=Nc1ccccc1OC`, 272 (inactive); for `CCOC(=O)Nc1ccc2c(c1)N(C(=O)CN1CCN3CCCC3C1)c1ccccc1CC2` (stereo not given), 187 (inactive). In the case of `O=C(c1ccc(-n2cnnn2)cc1)N1CCN(C(c2ccccc2)c2ccccc2)CC1`, the fluorescence response (max-min) was 242 (inactive). For `CCOC(=O)N1CCN(S(=O)(=O)c2cc(Br)cc3c2N(C(=O)C2CC2)CC3)CC1` the value was 246 (inactive); for `Cc1cc(C)n(-c2nc(SCC(=O)N3CCCC3)c3c4c(sc3n2)CCCC4)n1`, 193 (inactive). For `CCCCN(CCCC)C(=O)CCS(=O)(=O)c1ccc2c(c1)n(C)c(=O)c(=O)n2C` the value was 272 (inactive); for `C=C(C)Cn1c(N2CCCC2)nc2c1c(=O)[nH]c(=O)n2C`, 203 (inactive); for `Cc1c(C)c2cc3c4c(oc3c(C)c2oc1=O)CCCC4`, 174 (inactive).

`CCN1C(=O)/C(=C2\SC(N3CCCCC3)=NC2=O)c2ccccc21`: the fluorescence response (max-min) was 235 (inactive). With `CCCCOc1ccc(C(C)(O)CCN2CCOCC2)cc1` (stereo not given), the fluorescence response (max-min) was 209 (inactive). In the case of `O=C(CCCN1C(=O)CSc2ncccc21)N1CCN(c2cccc(C(F)(F)F)c2)CC1` it was 263 (inactive). For `COc1ccccc1OCCOc1ccc(/C=N/n2cnnc2)cc1` the value was 239 (inactive).
